Bioassay records deposited in PubChem BioAssay by National Center for Advancing Translational Sciences (NCATS).
Only some compounds are listed: those with a hit (about 2.2% of all), similar ones and a draw of the others.
aSyn yeast inh – qHTS of alpha-syn Inhibitors | Yeast expressing alpha-synuclein, growth rescue, BacTiter-Glo, 24 h | Potency, µM (highest dose often 46.1 µM), most hits filed as activators | 0.14% of 370,000 active | AID 652106, 2013; further: nearly all actives have a fitted effect of over 65% in size
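Screening used galactose-induced yeast with toxic alpha-synuclein levels, exposed to compound for 24 hr at 30 deg C. Cell growth, read with BacTiter-Glo luminescence, gave the measured signal.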
FUS suppressor – qHTS for Suppressors of FUS Proteinopathy: Primary screen using FUS-linked yeast assay. Potency, µM (doses to about 76.6 µM), most hits filed as activators. S. cerevisiae FUS-expressing, growth rescue, OD600, 24 h. 0.24% of 390,000 active; further: nearly all actives have a fitted effect of over 55% in size
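Yeast FUS proteinopathy model; galactose-induced FUS (2%), starting OD 0.005. Cpds in dilution series, 24hr, 30C, 99% humidity. Abs 600 nm growth. Pos ctrl CP55940 (top 92uM final); neg ctrl DMSO.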
Mito fusion act – qHTS Assay for Small Molecule Inhibitors of Mitochondrial Division or Activators of Mitochondrial Fusion; S. cerevisiae fusion-defective mutant growth rescue, CellTiterGlo 48 h; 0.23% of 320,000 active; Potency, µM (highest dose often 46.1 µM), actives largely listed as activators; further: nearly all actives have a fitted effect of over 45% in size
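Read-out: ATP-based luminescence (CellTiterGlo, 10 min ambient) reporting growth of fusion-defective ts yeast after 48 hours at 37C on glycerol/ethanol YPEG medium in the presence of compound.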
TDP-43 yeast inh – qHTS of TDP-43 Inhibitors; AID 652104, 2013; TDP-43 expressing yeast growth rescue, BacTiter-Glo, 24 h; 1.8% of 410,000 active; Potency, µM (series often up to 46.1 µM), usual class: activators; further: nearly all actives have a fitted effect of over 50% in size
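Yeast expressing TDP-43 (pregrown in raffinose, seeded at OD600=0.02 in galactose medium) exposed to compounds 24 hr at 30 deg C. Growth read by BacTiter-Glo luminescence; rescue of toxicity appears as increased signal.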
Abeta rescue – qHTS for compounds that reverse cellular toxicity of Amyloid beta (A-beta) peptide in yeast: Primary Screen | Potency, µM (highest dose often 46.1 µM), usual class: activators | 0.063% of 410,000 active | yeast expressing A-beta42, growth rescue, OD600, 48 h; response scale: 0% DMSO, 100% iron-clioquinol control; further: nearly all actives have a fitted effect of over 55% in size
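Yeast A-beta toxicity model in growth medium with pinned compounds, 48 h at 30 C; growth read as absorbance at 600 nm. Normalized to FeCl3/clioquinol equimolar mix (positive) and DMSO (negative).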
Each line names hits and unclear results; the compound was inactive in the other large screens. The call rests on the fitted dose curve; in most records, active means well fitted curve in the direction sought with a large enough effect; inconclusive means small, poorly fitted or top-dose-only effect, or another doubt; inactive means no such curve, though single readings can be large; an effect the other way counts as inactive or inconclusive.

O=C(OCc1nnc(-c2ccccc2)o1)c1ccc(CO)cc1	none
CCOc1ccc(CCN2C(=S)N([C@@H](Cc3ccccc3)CN3CCCC3CN3C(=S)NC[C@@H]3Cc3ccccc3)C[C@@H]2Cc2ccc(O)cc2)cc1 (some centres not stated)	FUS suppressor 11µM (no result: Mito fusion act)
Cc1ccc(-c2c3c(nc4sc(C(N)=O)c(N)c24)CCCC3)o1	none (no result: FUS suppressor)
CC(=O)c1cccc(NC(=S)N2CCc3ccccc32)c1	TDP-43 yeast inh inconclusive
CC(=O)c1sc(Nc2ccc(Oc3ccccc3)cc2)nc1C	TDP-43 yeast inh 35.5µM (no result: Mito fusion act)
COc1cc2ccccc2cc1C(=O)NC1CCCCC1	Mito fusion act inconclusive
COc1ccc(-c2csc(CCn3nc(C)cc3C)n2)cc1	TDP-43 yeast inh 17.8µM
COC(=O)[C@]1(CC(C)C)N[C@H](c2ccc(-c3ccc(F)cc3)c(OC)c2)[C@@H]2C(=O)N(C)C(=O)[C@@H]21	FUS suppressor 28µM
Nc1cccc2c1C(=O)N(c1ccccc1)C2=O	TDP-43 yeast inh 35µM (no result: Mito fusion act)
O=C(CSc1ccc(F)cc1)N1CCC(c2nc3ccccc3s2)CC1	TDP-43 yeast inh 22µM
O=c1cc(CSc2ccc([N+](=O)[O-])cc2)nc2sccn12	aSyn yeast inh 16µM
CCOC(=O)C1CCCN(S(=O)(=O)c2csc(C(N)=O)c2)C1 (configuration not stated)	none (no result: aSyn yeast inh, Mito fusion act)
Cc1oc2c(c(C)cc3oc(=O)c(CC(=O)NCCc4ccccc4F)c(C)c32)c1C	none (no result: aSyn yeast inh, Mito fusion act)
CCc1ccc(NCc2cc3ccc(OC)cc3n(CC(=O)Nc3ccccc3OC)c2=O)cc1	none (no result: Mito fusion act)
COc1ccc(-c2csc(C(O)c3ccc(F)c(F)c3)n2)cc1 (configuration not stated)	aSyn yeast inh 11µM, TDP-43 yeast inh inconclusive (no result: Mito fusion act)
O=S(=O)(NCCC(c1ccc(F)cc1)c1ccco1)c1ccccc1 (configuration not stated)	Mito fusion act 22µM, TDP-43 yeast inh inconclusive (no result: FUS suppressor)
Clc1ccc2c(ccc[n+]2CCC2CCCCC2)c1	none (no result: FUS suppressor, Mito fusion act, TDP-43 yeast inh, Abeta rescue)
O=C(c1cc(COc2ccc(F)cc2Cl)on1)N1CCSCC1	TDP-43 yeast inh inconclusive
CCOc1cccc(C(=O)Nc2ccc3oc(-c4ccc(C(C)(C)C)cc4)nc3c2)c1	none (no result: aSyn yeast inh, Mito fusion act)
Oc1ccc(C[C@H]2CNC(=S)N2CC2CCCN2C[C@H](Cc2ccc(O)cc2)N2C[C@H](Cc3ccc(O)cc3)N(CC3CCCCC3)C2=S)cc1 (some centres not stated)	FUS suppressor inconclusive, TDP-43 yeast inh 11µM (no result: Mito fusion act)
Nc1ccccc1SCC(O)Cn1ccc2ccccc21 (configuration not stated)	aSyn yeast inh inconclusive, TDP-43 yeast inh 18µM
COc1ccc(-c2csc(-n3cccn3)n2)cc1	TDP-43 yeast inh 10µM
O=C(Nc1ccc(F)cc1)Nc1nnc(Cc2ccccc2F)s1	none
O=C(NCc1ccco1)c1ccc(N2CCCCC2)c([N+](=O)[O-])c1	TDP-43 yeast inh inconclusive
S=C(c1cccs1)N1CCCC1	none
COC(=O)c1ccc(-n2c(C)cc(C(=O)CSc3cccc[n+]3[O-])c2C)cc1	aSyn yeast inh inconclusive, TDP-43 yeast inh 14.1µM
COc1ccc(C2=C(c3ccc([N+](=O)[O-])cc3)C(=O)OC2)cc1	none
O=C(CCNS(=O)(=O)c1ccccc1)OCc1ccc([N+](=O)[O-])cc1	none (no result: Mito fusion act)
O=C(c1c[nH]c(C(=O)C(Cl)(Cl)Cl)c1)c1ccc(F)cc1Cl	TDP-43 yeast inh 8.91µM
OC(c1ccc(F)c(F)c1)c1nc(-c2cccs2)cs1 (configuration not stated)	TDP-43 yeast inh 22µM (no result: Mito fusion act)
COC(=O)c1ccc(NC(=O)CCc2c(C)nc3c(c(C)nn3C(C)(C)C)c2C)cc1	none (no result: Mito fusion act)
Cc1cccc2sc(NC(=O)CN(C)S(=O)(=O)c3cccs3)nc12	TDP-43 yeast inh 16µM
OC(c1ccc(F)c(F)c1)c1nc(-c2cnc3ccccc3c2)cs1 (configuration not stated)	TDP-43 yeast inh 22µM (no result: Mito fusion act)
CCC(C(=O)NCCCN(CC)CC)n1ncn2c(cc3occc32)c1=O (configuration not stated)	none (no result: aSyn yeast inh, Mito fusion act)
Clc1ccc(-c2csc(N/N=C/c3cccnc3)n2)c(Cl)c1	FUS suppressor inconclusive, TDP-43 yeast inh 12.6µM
Cc1ccc2nc(-c3ccccc3F)c(Nc3ccc(Cl)cc3)n2c1	none (no result: aSyn yeast inh, Mito fusion act)
CCOC(=O)c1n[nH]n2c1nc(=S)c1ccccc12	Mito fusion act 14.1µM
COc1ccccc1Cc1c(-c2ccccc2)nc2ccc(Br)cn12	TDP-43 yeast inh 35.5µM (no result: Mito fusion act)
O=C1NC[C@H](c2ccccc2)OC(=O)[C@@H](Cc2ccc(F)cc2)CC/C=C/C[C@H]1CC(=O)N(CCO)Cc1ccccc1	FUS suppressor inconclusive (no result: Mito fusion act)
O=C(NC1CCCCCC1)C1CCC(CNS(=O)(=O)c2cccc3cccnc23)CC1 (configuration not stated)	none (no result: FUS suppressor, Mito fusion act, TDP-43 yeast inh, Abeta rescue)
CCOc1ccc(CCN2C(=S)N([C@@H](CC(C)C)CN3CCC[C@@H]3CN3C(=S)NC[C@@H]3Cc3ccccc3)C[C@@H]2Cc2ccc(O)cc2)cc1	FUS suppressor 28µM (no result: Mito fusion act)
O=C(CSCc1ccccc1Br)N/N=C/c1ccc2c(c1)OCO2	Mito fusion act inconclusive, TDP-43 yeast inh 17.8µM (no result: FUS suppressor)
CC[N+](CC)(CC)CCOc1ccc(/C=C/c2ccccc2)cc1	TDP-43 yeast inh 35.5µM
COc1ccccc1CNC(=O)Cc1c(C)c2cc3c(C)coc3c(C)c2oc1=O	none (no result: aSyn yeast inh, Mito fusion act)
CCc1cccc(C)c1NC(=O)C(CC)Sc1nncn2c1cc1occc12 (configuration not stated)	TDP-43 yeast inh 14µM (no result: aSyn yeast inh, Mito fusion act)
COc1ccc(CNC(=S)N/N=C(/C)c2ccccc2)cc1	TDP-43 yeast inh 17.8µM, Abeta rescue inconclusive
COC1=CC(=O)c2c(ccc3ncnc(N)c23)C1=O	none (no result: FUS suppressor, Mito fusion act)
CCNc1nc(Cl)nc(NC2CCCCC2)n1	TDP-43 yeast inh 12.6µM
Cn1c(=O)oc2cc(S(=O)(=O)CCC(=O)N3CCN(c4cccc(Cl)c4)CC3)ccc21	none (no result: aSyn yeast inh, Mito fusion act)
Cc1ccc(/C(N)=N/OC(=O)c2ccco2)cc1	TDP-43 yeast inh inconclusive
O=C1c2ccccc2C(=O)N1c1ccccc1	none (no result: Mito fusion act)
Cn1c(=O)c2c(ncn2CCOc2cccc(Br)c2)n(C)c1=O	TDP-43 yeast inh 14.1µM
C[C@H](CO)N1C[C@H](C)[C@@H](CN(C)S(=O)(=O)c2cccs2)Oc2c(NC(=O)Nc3ccccc3)cccc2C1=O	FUS suppressor inconclusive (no result: Mito fusion act)
